Experimental data taken from PubChem BioAssay (EPA / NIEHS).
Active and inactive are the calls of the source. How the source made its calls: active means hit-call score of the fitted dose curve at least 0.9, where 1 is the maximum; inactive means score below 0.9.

How the values were obtained:
Details in all cases: mRNA level, 48 h; actives raise or lower the signal
[1] = read-out: Bcl-2 (BAX) gene, BAX (gene 581); assay: LTEA_HepaRG_BAX: Life Technologies and Expression Analysis (LTEA) Assay for Bcl-2 (BAX) gene using HepaRG (AID 2283470)
How it was run: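 HepaRG (human liver), 48 h exposure, duplicate wells. 8-pt curve, half-log from 100 uM, 0.5% DMSO. BAX transcript by TaqMan qRT-PCR; ACTB/GAPDH/POLR2A normalization; gain or loss vs DMSO baseline.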

[2] = read-out: adenosine kinase (ADK) gene, ADK (gene 132); assay: LTEA_HepaRG_ADK: Life Technologies and Expression Analysis (LTEA) Assay for adenosine kinase (ADK) gene using HepaRG (AID 2283471)
How it was run: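 Read-out is ADK transcript level measured by qRT-PCR and normalised to three housekeeping genes. Cells are human HepaRG, dosed for 48 h at up to 100 uM in 0.5% DMSO. Gain or loss of signal is fitted against DMSO controls.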

[3] = read-out: Alpha-fetoprotein (AFP) gene, AFP (gene 174); assay: LTEA_HepaRG_AFP: Life Technologies and Expression Analysis (LTEA) Assay for Alpha-fetoprotein (AFP) gene using HepaRG (AID 2283472)
How it was run: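 HepaRG, single lot; 48 h post-plating -> serum-free induction medium; cpd 8-pt, 100 uM top, half-log, 0.5% DMSO, duplicate, 48 h. RNA -> qRT-PCR AFP, norm ACTB/GAPDH/POLR2A. Bidirectional fit vs DMSO.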

BCL2L11 (gene 10018) = assay: LTEA_HepaRG_BCL2L11: Life Technologies and Expression Analysis (LTEA) Assay for Bcl-2 (BCL2L11) gene using HepaRG (AID 2283473)
How it was run: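 BCL2L11 transcript levels are measured by Fluidigm qRT-PCR, normalized to three housekeeping genes. HepaRG cultures were plated 48 h, then treated 48 h with test chemical (top 100 uM, half-log, 0.5% DMSO vehicle); curves were fitted bidirectionally against DMSO.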

[4] = read-out: Bcl-2 (BID) gene, BID (gene 637); assay: LTEA_HepaRG_BID: Life Technologies and Expression Analysis (LTEA) Assay for Bcl-2 (BID) gene using HepaRG (AID 2283476)
How it was run: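 Transcript levels of BID, measured by qRT-PCR and normalized to three housekeeping genes, were fitted bidirectionally against DMSO controls. Cells were HepaRG, dosed 48 h at up to 100 uM.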

Caspase-3 (Homo sapiens) = Caspase-3 (Homo sapiens) (UniProt P42574); assay: LTEA_HepaRG_CASP3: Life Technologies and Expression Analysis (LTEA) Assay for cysteine-aspartic acid protease (CASP3) using HepaRG (AID 2283477)
How it was run: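 Expression of CASP3 was quantified by TaqMan qRT-PCR against three housekeeping genes (ACTB, GAPDH, POLR2A), bidirectionally versus 0.5% DMSO. HepaRG cultures received compounds in duplicate, top 100 uM with half-log steps, for 48 h in serum-free induction medium.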

[5] = read-out: Cytochrome P450 (CYP24A1), CYP24A1 (gene 1591); assay: LTEA_HepaRG_CYP24A1: Life Technologies and Expression Analysis (LTEA) Assay for Cytochrome P450 (CYP24A1) using HepaRG (AID 2283478)
How it was run: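 mRNA of CYP24A1 quantified by TaqMan qRT-PCR (ACTB/GAPDH/POLR2A normalization) after 48 h chemical exposure of HepaRG cells, top concentration 100 uM, half-log steps, 0.5% DMSO vehicle, duplicates. Curves fitted bidirectionally against DMSO baseline.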

[6] = read-out: Cytochrome P450 (CYP1A2), CYP1A2 (gene 1544); assay: LTEA_HepaRG_CYP1A2: Life Technologies and Expression Analysis (LTEA) Assay for Cytochrome P450 (CYP1A2) using HepaRG (AID 2283479)
How it was run: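 CYP1A2 transcript measured by TaqMan qRT-PCR against three housekeeping genes after 48-hour chemical exposure of HepaRG cells. Eight-point half-log series topping at 100 uM in 0.5% DMSO, duplicates; gain or loss fitted relative to vehicle.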

[7] = read-out: cysteine-aspartic acid protease (CASP8), CASP8 (gene 841); assay: LTEA_HepaRG_CASP8: Life Technologies and Expression Analysis (LTEA) Assay for cysteine-aspartic acid protease (CASP8) using HepaRG (AID 2283480)
How it was run: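 Differentiated human HepaRG cells, plated 48 h then switched to serum-free induction medium, were exposed in duplicate for 48 h to 8 half-log concentrations up to 100 uM in 0.5% DMSO. CASP8 mRNA was quantified by qRT-PCR, normalized to ACTB/GAPDH/POLR2A.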

[8] = read-out: Cytochrome P450 (CYP2B6), CYP2B6 (gene 1555); assay: LTEA_HepaRG_CYP2B6: Life Technologies and Expression Analysis (LTEA) Assay for Cytochrome P450 (CYP2B6) using HepaRG (AID 2283481)
How it was run: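 CYP2B6 transcript level quantified by qRT-PCR against three housekeeping genes, fitted bidirectionally relative to DMSO. HepaRG cultures received chemicals for 48 h, 8-point half-log series from 100 uM in 0.5% DMSO, duplicate wells, serum-free induction medium.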

[9] = read-out: Cytochrome P450 2C19 (Homo sapiens) (UniProt P33261); assay: LTEA_HepaRG_CYP2C19: Life Technologies and Expression Analysis (LTEA) Assay for CYP2C19 using HepaRG (AID 2283482)
How it was run: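 CYP2C19 transcript levels by qRT-PCR, normalized to three housekeeping genes, in HepaRG cells after 48 h chemical exposure. Eight-point half-log series topping at 100 uM, 0.5% DMSO vehicle. Increases and decreases both fitted against DMSO.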

CYP2C8 (gene 1558) = assay: LTEA_HepaRG_CYP2C8: Life Technologies and Expression Analysis (LTEA) Assay for CYP2C8 using HepaRG (AID 2283483)
How it was run: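 Differentiated human HepaRG cells were exposed for 48 h in serum-free induction medium to eight half-log concentrations up to 100 uM in 0.5% DMSO, in duplicate. CYP2C8 mRNA was measured by TaqMan qRT-PCR, normalized to ACTB, GAPDH and POLR2A, and fitted bidirectionally against DMSO.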

CYP2C9 (gene 1559) = assay: LTEA_HepaRG_CYP2C9: Life Technologies and Expression Analysis (LTEA) Assay for CYP2C9 using HepaRG (AID 2283484)
How it was run: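 Differentiated human HepaRG cells were exposed 48 h in serum-free induction medium to eight half-log concentrations up to 100 uM in 0.5% DMSO. CYP2C9 mRNA was measured by qRT-PCR, normalized to ACTB, GAPDH and POLR2A, and fitted bidirectionally against DMSO.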

CYP2E1 (gene 1571) = assay: LTEA_HepaRG_CYP2E1: Life Technologies and Expression Analysis (LTEA) Assay for CYP2E1 using HepaRG (AID 2283485)
How it was run: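 Human liver line HepaRG, plated 48 h, then serum-free induction medium + chemical x 48 h; 8-pt CRC from 100 uM, half-log, 0.5% DMSO, n=2. Readout: CYP2E1 mRNA qRT-PCR vs ACTB/GAPDH/POLR2A; bidirectional fit vs DMSO.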

CYP4A11 (gene 1579) = assay: LTEA_HepaRG_CYP4A11: Life Technologies and Expression Analysis (LTEA) Assay for CYP4A11 using HepaRG (AID 2283486)
How it was run: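 Readout is CYP4A11 transcript level by qRT-PCR, normalized to three housekeeping genes and fitted bidirectionally against 0.5% DMSO. Human HepaRG cells were treated 48 h, in duplicate, with an 8-point half-log series topping at 100 uM.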

[10] = read-out: Cytochrome P450 3A4 (Homo sapiens) (UniProt P08684); assay: LTEA_HepaRG_CYP3A4: Life Technologies and Expression Analysis (LTEA) Assay for CYP3A4 using HepaRG (AID 2283487)
How it was run: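 HepaRG, 48 h exposure, 8-pt CRC from 100 uM (half-log), 0.5% DMSO, duplicates; serum-free induction medium. Readout: CYP3A4 mRNA, qRT-PCR, ACTB/GAPDH/POLR2A normalization. Bidirectional fit vs DMSO.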

[11] = read-out: DNA damage-inducible transcript 3 (DDIT3), DDIT3 (gene 1649); assay: LTEA_HepaRG_DDIT3: Life Technologies and Expression Analysis (LTEA) Assay for DNA damage-inducible transcript 3 (DDIT3) using HepaRG (AID 2283488)
How it was run: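 HepaRG plated 48 h, switched to serum-free induction medium, dosed 48 h (100 uM top, half-log, 8 pts, 0.5% DMSO, n=2); RNA isolated; DDIT3 by qRT-PCR; bidirectional curve fit vs DMSO.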

[12] = read-out: Pro-epidermal growth factor (Homo sapiens) (UniProt P01133); assay: LTEA_HepaRG_EGF: Life Technologies and Expression Analysis (LTEA) Assay for Epidermal growth factor (EGF) using HepaRG (AID 2283489)
How it was run: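 EGF transcript measured by Fluidigm TaqMan qRT-PCR with three housekeeping genes for normalization, 48 h after dosing HepaRG cultures in duplicate (top 100 uM, half-log steps, 0.5% DMSO vehicle). Gain or loss relative to DMSO fitted.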

[13] = read-out: Apoptosis regulator Bcl-2 (Homo sapiens) (UniProt P10415); assay: LTEA_HepaRG_BCL2: Life Technologies and Expression Analysis (LTEA) Assay for Bcl-2 gene using HepaRG (AID 2283475)
How it was run: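 HepaRG, plated 48 h then switched to serum-free induction medium; dosed 48 h, 8 conc. (max 100 uM, half-log steps), duplicate, 0.5% DMSO. Lysis in RLT, RNA isolated, TaqMan qRT-PCR for BCL2; ACTB/GAPDH/POLR2A normalisation; bidirectional fit vs DMSO.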

Chain of Caspase-3 (Homo sapiens) (P42574 whole entry, looked up): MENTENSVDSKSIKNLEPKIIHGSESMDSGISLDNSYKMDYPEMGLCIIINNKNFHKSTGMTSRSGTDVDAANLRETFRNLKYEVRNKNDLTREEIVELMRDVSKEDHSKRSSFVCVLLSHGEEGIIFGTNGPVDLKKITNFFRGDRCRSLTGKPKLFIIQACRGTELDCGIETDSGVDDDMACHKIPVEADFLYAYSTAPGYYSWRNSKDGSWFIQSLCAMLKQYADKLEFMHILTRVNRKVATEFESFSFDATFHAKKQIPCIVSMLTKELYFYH
Chain of Cytochrome P450 2C19 (Homo sapiens) (P33261 whole entry, looked up): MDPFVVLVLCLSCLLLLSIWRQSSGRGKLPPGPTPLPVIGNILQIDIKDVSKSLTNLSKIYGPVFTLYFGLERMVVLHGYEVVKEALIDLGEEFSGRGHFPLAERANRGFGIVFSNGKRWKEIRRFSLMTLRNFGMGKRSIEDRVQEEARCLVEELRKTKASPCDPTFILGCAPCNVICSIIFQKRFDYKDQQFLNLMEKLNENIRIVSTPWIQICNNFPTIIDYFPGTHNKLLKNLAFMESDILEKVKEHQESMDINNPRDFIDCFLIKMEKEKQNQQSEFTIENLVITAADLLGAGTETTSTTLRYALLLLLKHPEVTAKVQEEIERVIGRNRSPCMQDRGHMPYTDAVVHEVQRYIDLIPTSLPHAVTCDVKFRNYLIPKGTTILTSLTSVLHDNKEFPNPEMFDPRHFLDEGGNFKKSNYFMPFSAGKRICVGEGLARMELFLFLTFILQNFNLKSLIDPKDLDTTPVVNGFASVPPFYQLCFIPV
Chain of Cytochrome P450 3A4 (Homo sapiens) (P08684 whole entry, looked up): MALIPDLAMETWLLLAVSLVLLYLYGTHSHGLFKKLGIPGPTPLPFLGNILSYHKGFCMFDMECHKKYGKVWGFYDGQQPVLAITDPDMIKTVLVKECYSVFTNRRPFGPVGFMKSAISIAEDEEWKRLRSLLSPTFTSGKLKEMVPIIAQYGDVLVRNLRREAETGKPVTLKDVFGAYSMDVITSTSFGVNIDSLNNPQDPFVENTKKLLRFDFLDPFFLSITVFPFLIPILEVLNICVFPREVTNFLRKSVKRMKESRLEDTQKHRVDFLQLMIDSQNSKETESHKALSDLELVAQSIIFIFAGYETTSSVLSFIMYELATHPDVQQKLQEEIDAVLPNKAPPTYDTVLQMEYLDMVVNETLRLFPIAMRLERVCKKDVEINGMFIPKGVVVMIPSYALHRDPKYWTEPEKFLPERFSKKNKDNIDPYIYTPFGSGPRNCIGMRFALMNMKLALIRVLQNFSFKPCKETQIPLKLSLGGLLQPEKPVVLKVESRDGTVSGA
Chain of Apoptosis regulator Bcl-2 (Homo sapiens) (P10415 whole entry, looked up): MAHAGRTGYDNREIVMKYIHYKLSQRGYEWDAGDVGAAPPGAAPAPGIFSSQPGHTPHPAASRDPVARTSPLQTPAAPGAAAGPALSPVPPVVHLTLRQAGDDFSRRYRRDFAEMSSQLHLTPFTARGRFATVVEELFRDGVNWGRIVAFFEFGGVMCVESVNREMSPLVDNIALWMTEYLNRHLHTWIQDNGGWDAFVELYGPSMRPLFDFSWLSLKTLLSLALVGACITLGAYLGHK

SMILES: CC(C)(C)C(=O)C(Oc1ccc(Cl)cc1)n1cncn1 (centres undefined)
- outcome [1]: inactive
- outcome [2]: inactive
- outcome [3]: inactive
- outcome (BCL2L11 (gene 10018)): inactive
- outcome [4]: inactive
- outcome (Caspase-3 (Homo sapiens)): inactive
- outcome [5]: inactive
- outcome [6]: inactive
- outcome [7]: inactive
- AC50 [8]: 5.18 µM (active)
- AC50 [9]: 10.7 µM (active)
- AC50 (CYP2C8 (gene 1558)): 15.4 µM (active)
- outcome (CYP2C9 (gene 1559)): inactive
- AC50 (CYP2E1 (gene 1571)): 31.1 µM (active)
- AC50 (CYP4A11 (gene 1579)): 50 µM (active)
- AC50 [10]: 2.67 µM (active)
- outcome [11]: inactive
- outcome [12]: inactive

SMILES: CO/N=C(/C1=NOCCO1)c1ccccc1Oc1ncnc(Oc2ccccc2Cl)c1F
- AC50 [1]: 31.3 µM (active)
- outcome [2]: inactive
- AC50 [3]: 18.2 µM (active)
- AC50 (BCL2L11 (gene 10018)): 27.7 µM (active)
- AC50 [13]: 29.7 µM (active)
- outcome [4]: inactive
- outcome (Caspase-3 (Homo sapiens)): inactive
- outcome [5]: inactive
- AC50 [6]: 13.1 µM (active)
- outcome [7]: inactive
- AC50 [8]: 21.1 µM (active)
- AC50 [9]: 29.5 µM (active)
- AC50 (CYP2C9 (gene 1559)): 25.2 µM (active)
- AC50 (CYP2E1 (gene 1571)): 7.94 µM (active)
- AC50 (CYP4A11 (gene 1579)): 14.2 µM (active)
- AC50 [10]: 30.5 µM (active)
- AC50 [11]: 25.1 µM (active)
- outcome [12]: inactive

SMILES: O=C1C2CC=CCC2C(=O)N1SC(Cl)(Cl)Cl (centres undefined)
- outcome [1]: inactive
- outcome [2]: inactive
- outcome [3]: inactive
- outcome (BCL2L11 (gene 10018)): inactive
- outcome [4]: inactive
- outcome (Caspase-3 (Homo sapiens)): inactive
- outcome [5]: inactive
- outcome [6]: inactive
- outcome [7]: inactive
- outcome [8]: inactive
- outcome [9]: inactive
- outcome (CYP2C9 (gene 1559)): inactive
- outcome (CYP2E1 (gene 1571)): inactive
- outcome (CYP4A11 (gene 1579)): inactive
- outcome [10]: inactive
- outcome [11]: inactive
- outcome [12]: inactive

SMILES: CN=C=S
- outcome [1]: inactive
- outcome [2]: inactive
- outcome [3]: inactive
- outcome (BCL2L11 (gene 10018)): inactive
- outcome [13]: inactive
- outcome [4]: inactive
- outcome (Caspase-3 (Homo sapiens)): inactive
- outcome [5]: inactive
- outcome [6]: inactive
- outcome [7]: inactive
- outcome [8]: inactive
- outcome [9]: inactive
- outcome (CYP2C9 (gene 1559)): inactive
- outcome (CYP2E1 (gene 1571)): inactive
- outcome (CYP4A11 (gene 1579)): inactive
- outcome [10]: inactive
- outcome [11]: inactive
- outcome [12]: inactive

SMILES: CCOP(=O)(OCC)Oc1nc(Cl)c(Cl)cc1Cl
- outcome [1]: inactive
- outcome [2]: inactive
- AC50 [3]: 75.9 µM (active)
- AC50 (BCL2L11 (gene 10018)): 76.6 µM (active)
- AC50 [13]: 68.4 µM (active)
- outcome [4]: inactive
- outcome (Caspase-3 (Homo sapiens)): inactive
- outcome [5]: inactive
- outcome [6]: inactive
- outcome [7]: inactive
- AC50 [8]: 83.6 µM (active)
- AC50 [9]: 80.7 µM (active)
- AC50 (CYP2C9 (gene 1559)): 93 µM (active)
- AC50 (CYP2E1 (gene 1571)): 76 µM (active)
- AC50 (CYP4A11 (gene 1579)): 77.4 µM (active)
- AC50 [10]: 49.8 µM (active)
- outcome [11]: inactive
- outcome [12]: inactive
